Experiment in all cases: qHTS profiling for inhibitors of Plasmodium falciparum proliferation (AID 504749); further: nearly all actives have a fitted effect of over 60% in size
What all share (details): P. falciparum in erythrocytes, SYBR Green DNA, 72 h; series mostly up to 28.7 µM

The subject of experiment [1] is N140. An outline of the steps:
(§1)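 P. falciparum-infected erythrocytes (0.3% parasitemia, 2.5% hematocrit) incubated with compound 72 h at 37 C, 5% CO2. Parasite DNA detected by SYBR Green after lysis, overnight at room temperature; normalised to 0.29 uM artemisinin and DMSO.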

Experiment [2] has as its system P93_24. An outline of the steps:
as §1

For experiment [3], the system named is P94_40. An outline of the steps: as §1
For experiment [4], the system named is PAD. In outline:
as §1

Experiment [5] concerns PC15. An outline of the steps:
as §1

The test system of experiment [6] is PC26. An outline of the steps: as §1
Experiment [7] relates to PC49. An outline of the steps:
as §1

The test system of experiment [8] is SC27B. An outline of the steps: as §1
Experiment [9] concerns TAB109. An outline of the steps: as §1
Experiment [10] concerns TAB113. In outline:
as §1

Inconclusive results are not listed. Activity calls are given as the source filed them. The call rests on the fitted dose curve; in most records, active means well fitted inhibition curve with a large enough effect; inconclusive means small, poorly fitted or top-dose-only effect; inactive means flat fitted curve, though single readings scatter.
Potency means the concentration at half of the fitted maximal effect.

`CN1CCC[C@@H]1c1cccnc1`: the Potency result in experiment [1], in [2], in experiment [3], in experiment [4], in experiment [5] and in experiment [6] was “inactive” each time. Also, the Potency entry in experiment [7], in [8], in experiment [9] and in experiment [10] was “inactive” each time.

On to `COc1ccc(/C=C/C(=O)c2ccc(OC)cc2OC)cc1`, for which the Potency in experiment [1] was 11.2 µM (active); in experiment [2] it was 8.91 µM (active); in [3], 10 µM (active); in experiment [4], 10 µM (active); in experiment [5] it was 7.08 µM (active); in experiment [6] it was 7.57 µM (active). For the same compound, the Potency in experiment [7] is 5.62 µM (active); in [8], 10 µM (active); in experiment [9] it was 7.08 µM (active); in experiment [10] it was 8.91 µM (active).

With `O=C1CCC(c2ccc(-n3ccnc3)cc2)=NN1`, the Potency entry in experiment [1], in experiment [2], in experiment [3], in [4], in experiment [5] and in experiment [6] was “inactive” throughout. Besides, the Potency result in experiment [7], in experiment [8], in experiment [9] and in experiment [10] was “inactive” throughout.

For the compound `NCCc1ccn[nH]1`, the Potency result in experiment [1], in [2], in experiment [3], in experiment [4], in experiment [5] and in experiment [6] was “inactive” each time. Further, the Potency result in [7], in [8], in experiment [9] and in experiment [10] was “inactive” throughout.

Consider `CCn1cc(C(=O)O)c(=O)c2cnc(N3CCCC3)nc21`, for which the Potency entry in [1], in experiment [2], in experiment [3], in [4], in experiment [5] and in experiment [6] was “inactive” each time. The Potency entry in [7], in [8], in [9] and in experiment [10] was “inactive” throughout.

Turning to `CC(=O)Oc1ccc(C(c2ccc(OC(C)=O)cc2)c2ccccn2)cc1`, the Potency entry in [1], in experiment [2], in experiment [3], in experiment [4], in experiment [5] and in experiment [6] was “inactive” throughout. For the same compound, the Potency result in experiment [8], in experiment [9] and in experiment [10] was “inactive” each time. For the same compound, the Potency in experiment [7] was 7.08 µM (active).

In the case of `CCCCCCCCCCCCCCCC[N+](C)(C)CC`, the Potency in experiment [1] was 4.47 µM (active); in experiment [2], 5.62 µM (active); in experiment [3], 3.98 µM (active); in [4], 8.91 µM (active); in [5] it was 8.91 µM (active); in [6], 5.36 µM (active). The Potency in experiment [8] is 5.62 µM (active); in experiment [9] it was 4.47 µM (active); in [10], 5.01 µM (active).

For the compound `CCOc1ccc(NC(=O)CC(C)O)cc1` (configuration not stated), the Potency result in experiment [1], in [2], in [3], in experiment [4], in [5] and in [6] was “inactive” throughout. The Potency result in [7], in experiment [8], in [9] and in experiment [10] was “inactive” throughout.

In the case of `CC1=C(C(=O)OC(C)C)C(c2cccc([N+](=O)[O-])c2)C(C(=O)OC2CN(C(c3ccccc3)c3ccccc3)C2)=C(N)N1` (configuration not stated), the Potency in experiment [1] is 7.94 µM (active); in experiment [2], 6.31 µM (active); in [3], 8.91 µM (active); in experiment [4], 10 µM (active); in experiment [5], 4.47 µM (active); in experiment [6], 7.57 µM (active). Moreover, the Potency is 10 µM (active) in experiment [8], 6.31 µM (active) in [9] and 7.08 µM (active) in [10].

As to `CC(C)(Oc1ccc(Cl)cc1)C(=O)O`, the Potency result in experiment [1], in experiment [2], in [3], in experiment [4], in experiment [5] and in experiment [6] was “inactive” in each case. The Potency entry in experiment [7], in experiment [8], in [9] and in [10] was “inactive” in each case.

On to `O=C(OCCOCCO)c1ccccc1Nc1cccc(C(F)(F)F)c1`, for which the Potency result in experiment [1], in [2], in experiment [3], in experiment [4], in experiment [5] and in experiment [6] was “inactive” in each case. The Potency entry in experiment [7], in experiment [8], in experiment [9] and in [10] was “inactive” each time.

In the case of `CCCCCCc1ccc(O)cc1O`, the Potency entry in [1], in experiment [2], in experiment [3], in experiment [4], in [5] and in [6] was “inactive” in each case. The Potency result in experiment [7], in experiment [8], in experiment [9] and in experiment [10] was “inactive” throughout.

Regarding `C#C[C@]1(OC(C)=O)CC[C@H]2[C@@H]3CCC4=C[C@@H](OC(C)=O)CC[C@@H]4[C@H]3CC[C@@]21C`, the Potency result in experiment [1], in experiment [2], in [3], in [4], in [5] and in experiment [6] was “inactive” in each case. Also, the Potency result in experiment [7], in experiment [8], in [9] and in experiment [10] was “inactive” throughout.

Take `Cc1c(N(C)CS(=O)(=O)O)c(=O)n(-c2ccccc2)n1C`: the Potency result in [1], in [2], in [3], in experiment [4], in experiment [5] and in experiment [6] was “inactive” in each case. Moreover, the Potency result in [7], in [8], in [9] and in experiment [10] was “inactive” each time.

Consider `CN1C(CCl)Nc2cc(Cl)c(S(N)(=O)=O)cc2S1(=O)=O` (configuration not stated), for which the Potency result in [1], in [2], in [3], in experiment [4], in experiment [5] and in [6] was “inactive” each time. The Potency entry in experiment [7], in [8], in experiment [9] and in experiment [10] was “inactive” in each case.

With `Cc1ccnc(NS(=O)(=O)c2ccc(N)cc2)n1`, the Potency result in experiment [1], in [2], in experiment [3], in [4], in experiment [5] and in [6] was “inactive” each time. For the same compound, the Potency entry in experiment [7], in experiment [8], in [9] and in experiment [10] was “inactive” throughout.

With `COCc1c(C(C)C)nc(C(C)C)c(/C=C/[C@@H](O)C[C@@H](O)CC(=O)O)c1-c1ccc(F)cc1`, the Potency result in [1], in experiment [2], in [3], in experiment [4], in experiment [5] and in experiment [6] was “inactive” in each case. The Potency result in experiment [7], in experiment [9] and in experiment [10] was “inactive” each time.

Consider `Cc1ncc(CSSCc2cnc(C)c(O)c2CO)c(CO)c1O`, for which the Potency entry in [1], in experiment [2], in experiment [3], in [4], in [5] and in experiment [6] was “inactive” throughout. For the same compound, the Potency entry in [7], in [8], in experiment [9] and in experiment [10] was “inactive” throughout.

`CCCCOc1ccc(C(=O)CCN2CCCCC2)cc1`: the Potency result in [1], in [2], in experiment [3], in experiment [4], in experiment [5] and in experiment [6] was “inactive” in each case. In addition, the Potency entry in experiment [7], in [8], in experiment [9] and in experiment [10] was “inactive” throughout.

In the case of `O=C(O)CNC(=O)c1ccccc1`, the Potency result in experiment [1], in [2], in experiment [3], in experiment [4], in [5] and in experiment [6] was “inactive” each time. The Potency result in [7], in [8], in experiment [9] and in [10] was “inactive” each time.

For the compound `CCCCN1CCCC1C(=O)Nc1c(C)cc(C)cc1C` (configuration not stated), the Potency entry in experiment [1], in [2], in experiment [3], in experiment [4], in experiment [5] and in experiment [6] was “inactive” each time. Further, the Potency entry in [7], in experiment [8], in experiment [9] and in experiment [10] was “inactive” in each case.

Take `CC(O)(P(=O)(O)O)P(=O)(O)O`: the Potency result in experiment [1], in experiment [2], in experiment [3], in experiment [4], in experiment [5] and in experiment [6] was “inactive” each time. Also, the Potency result in [7], in experiment [8], in experiment [9] and in [10] was “inactive” throughout.

The values above are taken from PubChem BioAssay (NCATS).
